From PubChem
Rac1 act GTP bind: modulators of GTP binding to human Rac1 activated mutant. GST-Rac1 activated beads, fluorescent GTP binding, flow cytometry; actives lie on both sides; 100% means binding = to untreated wells. percent activity (GTP binding), % at 10 µM. hit rate 0.11% among 190,000;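 active means GTP binding at least 20 percentage points away from the 100% baseline, in either direction, so actives lie on both sides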
HRas wt GTP: modulators of GTP binding to human HRas wildtype | GST-Ras wt beads, Bodipy-FL-GTP binding, flow cytometry; actives lie on both sides | GTP binding activity, % at 10 µM | hit rate 0.14% among 190,000 | AID 759;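 active means GTP binding activity at least 20% away from the 100% baseline, either lowered as inhibitor or raised as activator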
Target sequence (P01112 whole entry, looked up): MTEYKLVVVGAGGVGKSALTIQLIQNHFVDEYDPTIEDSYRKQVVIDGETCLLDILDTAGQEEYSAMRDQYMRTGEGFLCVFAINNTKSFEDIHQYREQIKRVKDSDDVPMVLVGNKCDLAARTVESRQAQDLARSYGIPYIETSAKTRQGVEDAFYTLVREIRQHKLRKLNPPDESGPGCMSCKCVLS
Cdc42 wt: human Cdc42 wildtype GTP binding change, either direction. hit rate 0.2% among 190,000. percent activity (GTP binding), % at 10 µM. AID 761. P60953. GST-Cdc42 beads, Bodipy-GTP binding, flow cytometry; actives lie on both sides;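 active means percent activity GTP binding at least 20 points away from the 100% baseline, either down as inhibitor or up as activator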;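 further: median bead fluorescence of bound Bodipy-FL-GTP at 100 nM; below 100% means less GTP binding so inhibitor and above means activator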
Target sequence (P60953 whole entry, looked up): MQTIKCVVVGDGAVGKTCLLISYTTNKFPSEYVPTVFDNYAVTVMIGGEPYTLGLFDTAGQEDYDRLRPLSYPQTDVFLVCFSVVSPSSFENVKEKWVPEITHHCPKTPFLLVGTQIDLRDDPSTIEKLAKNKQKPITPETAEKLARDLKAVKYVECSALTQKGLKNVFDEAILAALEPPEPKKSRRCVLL
Rab7 wt modul: dog Rab7 wildtype GTP binding, inhibitors and activators. AID 758. GTP binding activity (percent of control), % at 10 µM. hit rate 0.055% among 190,000. GST-Rab7 beads, fluorescent GTP binding, flow cytometry; actives lie on both sides; untreated = 100%, excess cold GTP = 0%;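 active means fluorescent GTP binding to Rab7 beads changed by at least 20 points from the 100% baseline, either direction, mostly lower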;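 further: median green fluorescence of bound Bodipy-FL-GTP per Rab7 bead population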
Rab2A wt mod: changes GTP binding to wildtype dog Rab2A, up or down | P61105 | GST-Rab2 wt beads, Bodipy-GTP binding, flow cytometry | GTP binding activity, % at 10 µM | hit rate 0.19% among 190,000 | AID 760;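 active means GTP binding activity at least 20 points away from 100%, either lowered or raised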
Rac1 wt modul: alters GTP binding to wildtype human Rac1 | GST-Rac1 beads, fluorescent GTP binding, flow cytometry; actives lie on both sides; 0 = cold GTP competed, 100 = untreated | hit rate 0.27% among 190,000 | GTP binding activity (% of control), % at 10 µM | P63000;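 active means GTP binding activity at least 20 points away from the 100% control level, either lower or higher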
Of the large screens only hits and unclear results are named; the others gave an inactive call; [ ] = dose if it differs, or a comment. Compounds with a hit are over-represented: about 0.4% of the library has one in this group of screens.

CCN(CC(=O)Nc1ccc(C)c(F)c1)CC(=O)NC(C)(C)C	none
CCOC(=O)COc1ccc(C(=O)CC)cc1OC	none
N#Cc1c2c(c(-c3ccccc3Cl)[nH]c1=S)CCCC2	Cdc42 wt 79
O=C(NCc1ccccc1Cl)c1ccccc1Oc1ccccc1	none
O=C(N/N=C/c1ccccc1)c1ccc(OCc2ccccc2)cc1	none
N#C/C(=C/c1ccc(O)c([N+](=O)[O-])c1)C(=O)Nc1ccccc1	Cdc42 wt 79.0, Rac1 wt modul 77.0
CC1(C)CC2CC(C)(CN2C(=O)c2cccs2)C1 (stereo not drawn)	Cdc42 wt 133[activator], Rac1 wt modul 157[activator]
O=C(COC(=O)/C=C/c1cccs1)Nc1ccc2ccccc2c1	Rac1 act GTP bind 76, Cdc42 wt 73, Rab2A wt mod 76, Rac1 wt modul 74
O=C(O)C1=C[C@@H](c2ccccc2)C[C@@H](OCc2ccc(CO)cc2)O1	none
COc1cccc(Nc2c(F)c(F)c(F)c(F)c2C(=O)O)c1	Cdc42 wt 123.0[activator], Rac1 wt modul 131.0[activator]
O=C1Nc2ccc(Br)cc2C12NNc1ccccc1O2 (stereo not drawn)	Cdc42 wt 79
c1ccc(-c2csc3ncnc(NCCCN4CCOCC4)c23)cc1	none
CCOc1ccc(CCNC(=O)CCS(=O)(=O)c2ccc(OC)cc2)cc1OCC	none
O=C(CCC(=O)OCc1ccc(Br)cc1)Nc1ccccc1	none
NC(=O)c1c(NC(=O)c2ccncc2)sc2c1CCCC2	none
Cc1ccc(/C=N/N(C)C2=NS(=O)(=O)c3ccccc32)o1	HRas wt GTP 66, Cdc42 wt 64, Rab2A wt mod 65, Rac1 wt modul 64
NC(=O)N=Nc1c(O)[nH]c2c(Br)cc(Br)cc12	HRas wt GTP 78.0, Cdc42 wt 75.0, Rab2A wt mod 75.0, Rac1 wt modul 69.0
COc1ccc(C)cc1NC(=O)c1cc2c(CO)cnc(C)c2oc1=N	none
COc1ccc(CNC(=O)c2ccccc2C(=O)O)cc1	none
COc1ccccc1Oc1ccccc1C(=O)O	Cdc42 wt 122[activator], Rac1 wt modul 130[activator]
O=C(Nc1cccc(Cl)c1)N1CCN(c2ncccn2)CC1	Rac1 wt modul 125[activator]
Cc1cc(-c2n[nH]c(=S)n2/N=C/C(Cl)=C/c2ccccc2)n[nH]1	HRas wt GTP 77.0, Rab7 wt modul 77.0
CCOC(=O)c1c2c3c(cccc3[nH]c1=O)C(=O)c1ccccc1-2	HRas wt GTP 66.0, Cdc42 wt 63.0, Rab2A wt mod 65.0, Rac1 wt modul 76.0
O=c1c2c(-c3ccccc3)csc2nc2c3ccccc3c(NCCN3CCOCC3)nn12	HRas wt GTP 65.0, Cdc42 wt 69.0, Rab7 wt modul 70.0, Rab2A wt mod 65.0, Rac1 wt modul 55.0
Cc1nonc1C(=O)N/N=C/c1ccc(O)cc1O	none
O=C(CN1CCN(CCOCCO)CC1)N1c2ccccc2Sc2ccc(Cl)cc21	Rac1 wt modul 120[activator]
O=C(O)c1ccc(Cl)c(S(=O)(=O)Nc2cccc(C(=O)Nc3cccc(C(F)(F)F)c3)c2)c1	none
COc1ccc(-c2cc(-c3ccc(O)cc3)nc(N)c2C#N)cc1OC	Rab2A wt mod 79, Rac1 wt modul 69
Cc1cc2ncn(CCC(=O)NC3CCCC3)c2cc1C	none
COc1ccc(C(=O)Nc2cc(Cl)ccc2OC(=O)c2ccc(OC)cc2)cc1	none
CCOC(=O)Oc1ccc2oc(C)c(C(=O)OCCOC)c2c1	none
Cc1cc(NCc2ccccn2)n2c(nc3ccccc32)c1C#N	HRas wt GTP 75, Cdc42 wt 72, Rab7 wt modul 78, Rab2A wt mod 70, Rac1 wt modul 66
